High-throughput results from PubChem.
Granule exo inh: LAMP-1 surface exposure blockers, TALL-104 cells – cell-based, flow cytometry, MLPCN library, primary screen; inhibition, % at 10 µM; 360,000 tested, 0.66% active; TALL-104 LAMP-1 surface exposure; cells stimulated with thapsigargin and PMA;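 active = inhibition above about 55%, limit read from the data; inconclusive = no clear call, values can overlap the other calls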
ALR inh: inhibitors of human ALR sulfhydryl oxidase, primary screen, biochemical, H2O2 detection, HRP-luminol luminescence, single point; 290,000 tested, 3.8% active; purified ALR, DTT oxidation; inhibition, % (no concentration beside the values);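 active = mean replicate inhibition above about 79%, with every replicate also reaching it, limit read from the data; inconclusive = only one of the two criteria met; inactive = mean below limit and not every replicate reaching it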
Target sequence (P55789 whole entry, looked up): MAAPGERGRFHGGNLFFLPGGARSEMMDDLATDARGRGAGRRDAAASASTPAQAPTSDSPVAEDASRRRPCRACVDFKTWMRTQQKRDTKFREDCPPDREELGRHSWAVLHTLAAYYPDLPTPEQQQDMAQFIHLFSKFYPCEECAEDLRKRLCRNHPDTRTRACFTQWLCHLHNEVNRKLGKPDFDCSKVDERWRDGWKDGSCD
MIN6 prolif: inducers of MIN6 beta-cell proliferation, primary screen, ATP luminescence, uHTS. MIN6 cells proliferation, ATPlite luminescence, 48 h; cells starved in 0.2% serum; 100% = growth in 10% serum. proliferation, % at 10 µM. 330,000 tested, 0.29% active. AID 2380, 2010;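 active = compounds whose signal lies at least 3.5 SD above the mean of all wells on their plate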;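 also: 0% = DMSO-treated cells in low-serum medium and 100% = 10% serum control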
PfM18AAP inh: PfM18AAP inhibitors, malaria aminopeptidase, primary screen, biochemical, QFRET, recombinant enzyme; H-Glu-NHMec fluorogenic cleavage; 290,000 tested, 1.2% active; M18 aspartyl aminopeptidase (Plasmodium falciparum 3D7); inhibition, % at 7.35 µM;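 active = inhibition above the campaign mean inhibition over all tested compounds plus 3 SD, cut at about 28% in these data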;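 also: 0% = plate median of test compound wells and 100% = 2 mM ZnCl2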
SMARCA2 act: SMARCA2 (BRM) function activators, primary screen, cell-based, luminescence, high throughput | activation, % at 9.1 µM | MG213 cells, MMTV-luciferase reporter, dexamethasone, overnight | 370,000 tested, 1% active; in the data active = activation above about 7.8%;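 also: 0% = vehicle wells and 100% = reference activator wells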
JMJD2C inh: inhibitors of GASC-1 histone demethylase, primary screen, biochemical, fluorescence, DELFIA europium; inhibition, % at 2.35 µM; 330,000 tested, 0.069% active; Lysine-specific demethylase 4C (Homo sapiens), Q9H3R0; GST-JMJD2C(1-420) H3K9me3 demethylation;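 active = more than half of a compound's replicate wells show inhibition beyond 50%, single wells judged on their own value; inconclusive = some, but no more than half, of replicates pass 50% inhibition; inactive = no replicate passes 50% inhibition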;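 also: signal counts dimethyl H3K9 product captured on neutravidin plate; 0% = median of DMSO wells and 100% = 0.3 times that DMSO median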
Target sequence (Q9H3R0 1-420 limits assumed): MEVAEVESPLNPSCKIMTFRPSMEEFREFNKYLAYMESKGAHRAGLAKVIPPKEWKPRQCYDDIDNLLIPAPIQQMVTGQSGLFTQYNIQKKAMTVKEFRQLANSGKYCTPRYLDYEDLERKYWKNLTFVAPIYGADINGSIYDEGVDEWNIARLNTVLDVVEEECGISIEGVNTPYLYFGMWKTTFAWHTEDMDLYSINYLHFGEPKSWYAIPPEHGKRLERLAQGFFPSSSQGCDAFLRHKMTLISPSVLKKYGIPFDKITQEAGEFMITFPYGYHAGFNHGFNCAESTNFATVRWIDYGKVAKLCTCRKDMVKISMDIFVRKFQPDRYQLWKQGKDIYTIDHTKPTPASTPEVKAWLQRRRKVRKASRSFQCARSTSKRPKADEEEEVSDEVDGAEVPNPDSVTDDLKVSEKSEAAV
SMARCA2 act conf: SMARCA2 (BRM) function activators, confirmation, cell-based, luminescence, triplicate. shares compounds with SMARCA2 act. MG213 cells, MMTV-luciferase with dexamethasone, overnight; MG213 cells expressing E1A, Rb sequestered; DMSO wells 0%, reference activator 100%. activation, % at 9.1 µM. 3,500 tested, 30% active;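 active = activation above its plate's cutoff, the mean activation of tested wells plus 3 SD, cut at about 7.9% in these data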
VP16 Luc act: GAL4-VP16 luciferase reporter activation, counter-screen for SMARCA2 (BRM) activator project, cell-based, pG5luc, luminescence, high throughput; shares compounds with SMARCA2 act; AID 686939, 2013; 3,500 tested, 41% active; activation, % at 9.1 µM; HEK293 GAL4-VP16 pG5luc reporter; scaled: DMSO wells 0%, SAHA wells 100%;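 active = activation above the solvent-only control well mean plus 3 SD, averaged across control plates, cut at about 5.2% in these data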
Active calls of the source: *; ? = inconclusive; · = not tested or not shown. The list is not random: actives were taken first. Their share in the collection is about 5.4%.

SMILES	Granule exo inh	ALR inh	MIN6 prolif	PfM18AAP inh	SMARCA2 act	JMJD2C inh	SMARCA2 act conf	VP16 Luc act
O=C(Nc1nc2ccccc2n1CCN1CCOCC1)c1ccc(Cl)cc1	1.0	·	-1.3	-17.4	8.0*	-13.5	-2.6	2.2
COC(=O)C[C@@H]1CC[C@@H]2[C@@H](COc3ccc(NC(C)=O)cc3C(=O)N2C)O1	·	·	·	·	-0.6	·	·	·
COC(=O)C1=C(C)N(Cc2cccc(C(F)(F)F)c2)C(=NCc2ccc3c(c2)OCO3)NC1c1cccc(F)c1 (stereo unspecified)	·	·	·	·	-4.2	·	·	·
COC(=O)CC1C(=O)NCCN1C(=O)c1ccc([N+](=O)[O-])cc1 (stereo unspecified)	-12.7	-45.9	-5.0	-13.6	10.0*	0.7	4.6	0.1
COC(=O)[C@]12C[C@H](CC(=O)NCc3ccc(C)o3)C(=O)N(CCC3=CCCCC3)C1=C[C@H](C1CCCC1)O[C@@H]2C	·	·	·	·	-2.8	·	·	·
CCCCCCCCN1C(=O)[C@@H](CC(=O)N2CCN(C(=O)C3CC3)CC2)C[C@@]2(C(=O)OC)C1=C[C@H](C(C)C)O[C@@H]2C1CC1	·	·	·	·	-1.0	·	·	·
CC(=O)C1=C(S(=O)(=O)c2ccc(C)cc2)CS(=O)(=O)C1	25.8	·	-1.1	-18.6	9.1*	8.0	15.2*	2.3
CCN1CCc2nc(NC(=O)c3ccc4c(c3)OCCO4)sc2C1	13.8	-1.1	-1.7	-0.8	8.7*	13.1	6.8	10.7*
Cc1cccc(C(=O)Nc2ccc3c(c2)ncn3C)c1	-9.1	-3.1	-2.6	-2.5	11.6*	1.9	8.3*	18.7*
C=CCN=Cc1c(C)[nH]n(-c2ccccc2)c1=O	-2.4	-7.9	-3.1	3.6	8.5*	6.3	0.6	6.2*
Cc1cc(C(=O)COC(=O)c2ccc([N+](=O)[O-])o2)c(C)n1CC1CCCO1 (stereo unspecified)	-4.4	-250.9	-1.8	-14.5	8.5*	3.2	1.1	0.9
COc1ccc(CCN=C(N)NS(=O)(=O)c2ccc(C)c(C)c2)cc1OC	28.0	-21.7	5.0	0.4	0.8	-10.7	·	·
Fc1ccc(-c2cn3cc(C(F)(F)F)cc(Cl)c3n2)cc1	-1.9	-4.4	-0.9	-12.2	6.3	2.4	·	·
O=C(NCc1nnc2c(C(F)(F)F)cc(Cl)cn12)c1cccnc1	-0.5	-0.1	1.5	-4.0	9.5*	1.7	-3.8	2.2
Fc1cc(F)c2nc(N3CCCC3)sc2c1	-1.3	-5.4	-2.8	-2.7	8.4*	-26.2	4.1	4.6
C=C(C)C(=O)Oc1ccc(N=Nc2ccc(C)cc2)ccc1=O	-1.7	·	·	·	18.7*	·	-1.2	9.1*
Cc1cc(N/N=C/c2cccc(Br)c2)nc2ccccc12	-8.7	-16.6	-2.9	3.5	12.0*	-10.6	4.4	7.8*
COc1ccc(CCN2CC(=O)N3CCc4ccc(N5CCOCC5)cc4C3CC2=O)cc1OC (stereo unspecified)	·	·	·	·	-3.7	·	·	·
CC(=O)Nc1ccc(S(=O)(=O)NNC(=O)NC23CC4CC(CC(C4)C2)C3)cc1	-9.2	16.7	-1.1	15.9	-1.9	5.1	·	·
Cc1cnc(NC(=O)Nc2ccc(Cl)cc2)s1	5.2	·	-5.4	4.6	12.3*	-1.3	8.3*	11.4*
COCCn1c(=O)[nH]c2cc(C(=O)Nc3nnc(C)s3)ccc21	-18.0	-16.8	1.1	3.6	8.2*	0.7	4.4	2.8
CC(=O)NC(=O)c1ccc(-c2ccc(Cl)cc2)o1	-8.1	-17.8	-0.5	-5.5	8.5*	2.6	6.7	4.4
O=C(O)c1ccc(S(=O)(=O)NN=Cc2c[nH]c3ccccc23)cc1	-0.8	·	·	·	-7.6	·	·	·
CCOC(=O)[C@]12CCCCC/C=C\1N(Cc1ccc(OC)cc1)C(=O)[C@H]2CC(=O)N1CCN(C(=O)c2ccco2)CC1	·	·	·	·	-4.0	·	·	·
NC(=O)Nc1ccc(C(=O)OCC(=O)c2c[nH]c3ccccc23)cc1	-1.5	-5.5	0.0	·	0.6	-7.4	·	·
SMILES	Granule exo inh	ALR inh	MIN6 prolif	PfM18AAP inh	SMARCA2 act	JMJD2C inh	SMARCA2 act conf	VP16 Luc act
COc1ccc(C(=O)CSc2nnc(-c3cccnc3)n2-c2ccccc2)cc1	·	·	·	·	-1.6	·	·	·
COc1ccc2c(c1)CCCN2C(=O)C1CCCN(S(=O)(=O)c2cc(OC)ccc2OC)C1 (stereo unspecified)	·	·	·	·	-1.9	·	·	·
O=C(NCCc1ccc(F)cc1)c1coc(=O)c(Br)c1	41.9	-4.9	-4.7	-14.6	27.1*	2.6	-8.2	4.4
Cc1ccsc1/C=N/NC(=O)c1sccc1C	-1.8	-8.3	-1.5	-5.1	10.8*	-1.9	12.0*	11.0*
COC(=O)C1=CN(c2ccc(OC)cc2OC)C(N)=C(C#N)C1c1ccccc1F (stereo unspecified)	-1.9	·	·	·	-0.7	·	·	·
Nn1c(SCC(=O)Nc2ccc(OCc3ccccc3)cc2)nnc1-c1cc(-c2ccc(Cl)cc2)n[nH]1	·	·	·	·	-6.2	·	·	·
CCOc1cc(CNc2ccc(N3CCN(C(C)=O)CC3)cc2)cc(Br)c1OC	-1.7	·	-2.0	15.7	8.6*	19.1	1.6	0.5
COc1cc(CNc2cccc(F)c2)cc(Br)c1O	-1.0	-2.4	-1.2	5.0	9.2*	-4.4	4.7	1.9
C=CCCC1CN(Cc2ccc(OC)cc2)S(=O)(=O)c2c(Oc3cc(C)c(C)c(C)c3)cccc2O1 (stereo unspecified)	·	·	·	·	-1.5	·	·	·
Fc1cccc(Cl)c1C1SCc2nc3ccccc3n21 (stereo unspecified)	-6.0	·	·	·	1.1	·	·	·
Oc1ccc(/C=N/Nc2ccnc3cc(Cl)ccc23)c(O)c1	3.2	-1.8	-3.6	1.3	15.4*	6.1	18.4*	1.6
O=c1c2ccccc2nc2c3ccccc3c(NCc3ccco3)nn12	-1.2	90.8*	-0.1	-0.5	12.6*	35.0	10.1*	0.6
CC(=O)C1=C(C)N(Cc2ccc(F)cc2)C(=S)NC1c1cccc(Cl)c1 (stereo unspecified)	·	·	·	·	-0.7	·	·	·
O=C(Nc1ccc(F)cc1F)C1CCN(S(=O)(=O)c2cccnc2)CC1	0.9	-3.0	-2.1	3.8	8.3*	-11.5	-0.1	-0.3
C=CCNC(=O)c1c(Br)cnn1-c1ccc(C)cc1	-2.8	-4.4	-1.3	12.9	9.2*	-2.6	10.6*	10.7*
CCc1ccc(-n2cc(-c3ccc([N+](=O)[O-])cc3)[nH]c2=S)cc1	1.8	-7.0	-3.9	8.9	5.7	-13.2	·	·
CCCCCCCCN1C(=O)[C@H](CC(=O)NCc2ccccc2)C[C@@]2(C(=O)OC)CCCCC=C12	17.3	·	·	·	1.5	·	·	·
COc1ccc(-n2nc3cc(C)c(NC(C)=O)cc3n2)cc1	0.2	-6.9	-4.7	-3.4	8.1*	-29.4	4.6	8.9*
